# pAkt inh: Akt phosphorylation inhibition. Neuro2A IGF-stimulated pAkt S473 HTRF, 20 min; stronger effect = lower value. activity change, % for hits at 50 µM. 360,000 tested, 0.32% active. AID 651550; in the data active = activity change below about -80%; inconclusive = mostly about -51% to -80%; note: % is set by controls: 0 for no effect and ±100 for the full control effect
#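 Neuro2A cells in DMEM with 0.5% FBS, overnight at 37 deg C, given compound at single 50 µM final, then IGF (6 nM final) for 20 min at 37 deg C. Lysed; phospho-Akt Ser473 by HTRF after 24 h, 665/615 ratio.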
# RXFP1 antagonist: antagonists of human relaxin receptor RXFP1; Q9HBX9; HEK293-RXFP1, relaxin-stimulated cAMP HTRF, 30 min; stronger effect = lower value; activity change, negative = inhibition, % at 57.5 µM; 350,000 tested, 0.59% active; AID 1259400;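 active = activity change of -60% or lower, but not beyond a set lower limit; inconclusive = change between -60% and -40%, or beyond the set limit; inactive = change above -40%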; note: % is set by controls: 0 for no effect and ±100 for the full control effect
# Target sequence (Q9HBX9 whole entry, looked up): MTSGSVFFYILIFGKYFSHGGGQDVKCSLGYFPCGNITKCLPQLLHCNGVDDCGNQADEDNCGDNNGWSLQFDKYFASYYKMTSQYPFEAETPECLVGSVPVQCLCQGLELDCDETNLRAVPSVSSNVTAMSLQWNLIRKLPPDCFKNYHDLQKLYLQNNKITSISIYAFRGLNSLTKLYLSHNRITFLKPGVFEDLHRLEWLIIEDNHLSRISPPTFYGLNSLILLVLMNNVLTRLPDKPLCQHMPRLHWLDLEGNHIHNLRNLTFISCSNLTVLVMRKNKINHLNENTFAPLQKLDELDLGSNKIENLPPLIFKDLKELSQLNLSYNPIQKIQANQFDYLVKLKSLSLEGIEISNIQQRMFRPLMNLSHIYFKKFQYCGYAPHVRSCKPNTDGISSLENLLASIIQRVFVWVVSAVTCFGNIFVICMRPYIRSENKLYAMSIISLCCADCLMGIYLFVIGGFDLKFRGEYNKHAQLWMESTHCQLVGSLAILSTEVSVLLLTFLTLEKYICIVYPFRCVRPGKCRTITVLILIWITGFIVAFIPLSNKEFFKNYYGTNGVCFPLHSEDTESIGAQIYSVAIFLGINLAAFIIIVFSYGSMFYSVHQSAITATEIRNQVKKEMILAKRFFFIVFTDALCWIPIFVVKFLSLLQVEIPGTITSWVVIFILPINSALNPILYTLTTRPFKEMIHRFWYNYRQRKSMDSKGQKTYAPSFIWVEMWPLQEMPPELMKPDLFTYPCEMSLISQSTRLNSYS
# gsp antag: antagonizes gsp, the McCune-Albright syndrome mutation; gsp-mutant cells, cAMP HTRF, 30 min; Potency, µM (series often up to 76.9 µM), for the others: at the top dose activity change, negative = inhibition, usual class: inhibitors; 340,000 tested, 0.4% active; AID 624288; calls by dose curve; cell line not stated here;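 note: intracellular cAMP measured with PDE inhibitor Ro 20-1724 present during compound exposure; potency is the fitted concentration of half-maximal effect; % is set by controls: 0 for no effect and ±100 for the full control effect; nearly all actives have a fitted effect of over 65% in size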
#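 Measurement of cellular cAMP by homogeneous time-resolved fluorescence following a 30 min compound exposure at 37C. The PDE inhibitor […] was present throughout; the assay buffer was DPBS with 0.05% BSA and 0.005% Tween 20.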
# gsp agonist: agonists of gsp mutant (McCune-Albright syndrome). gsp mutant cells, cAMP HTRF, 30 min. Potency, µM (highest dose often 76.9 µM), inactives show top-dose activation (cAMP increase), usual class: activators. 340,000 tested, 0.13% active. AID 624287; active = well fitted activation curve with a large enough effect; inconclusive = small, poorly fitted or top-dose-only effect, or another doubt; inactive = no such curve, though single readings can be large or run the other way; cell line not stated here;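 note: phosphodiesterase inhibitor Ro 20-1724 added with compounds to block cAMP breakdown; potency is the fitted concentration of half-maximal effect; nearly all actives have a fitted effect of over 60% in size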
#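 Cells in DMEM/10% FBS with G418 were pretreated with compounds in DMSO plus […] (300 uM stock) for 30 min at 37C. cAMP was measured by HTRF (cAMP-d2 plus anti-cAMP antibody-K) after 30 min at room temperature.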
# RXFP1 agonist: activates the human relaxin receptor RXFP1. 370,000 tested, 0.3% active. HEK293T-RXFP1 cAMP TR-FRET, 30 min; response scale: percent of porcine relaxin response, buffer zero. Q9HBX9. Potency, µM (series often up to 57.5 µM), without a hit: at the highest dose activation, actives largely listed as activators; active = well fitted activation curve with a large enough effect; inconclusive = small, poorly fitted or top-dose-only effect; note: potency is the fitted concentration of half-maximal effect; % is set by controls: 0 for no effect and ±100 for the full control effect; nearly all actives have a fitted effect of over 60% in size
#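 HEK293T cells stably expressing RXFP1 were pretreated with the PDE4 inhibitor Ro 20174, exposed to compounds for 30 min at 37C, lysed, and cAMP was read by TR-FRET. Data normalized to buffer (basal) and 29 nM porcine relaxin (100%).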
# An asterisk follows results filed as active; i = inactive; u = inconclusive; x = no result given; [ ] = another dose, or the depositor's remark. Shown are actives, neighbours in structure and some others; about 1.2% of the full set was active somewhere.
SMILES,pAkt inh,RXFP1 antagonist,gsp antag,gsp agonist,RXFP1 agonist
Cc1ccc(C)c(NC(=O)CSc2nc(-c3ccccc3)c(C#N)c(=O)[nH]2)c1,x,10,x,x,-3%
O=c1cc(N2CCCCC2)c(-c2ccccc2)nn1Cc1ccccc1,i,-120*,u,-1%[15.4 µM],0%
COCCCN1C(=O)C(O)=C(C(=O)c2ccc(C)o2)C1c1cccc(Br)c1 (centres undefined),i,22,11%,13µM*,u
Cc1ccc2cc(CCNC(=O)c3cc4ccccc4o3)c(=O)[nH]c2c1C,i,x,35µM*,6%,1%
O=C(CN1C(=O)COc2ccccc21)NCCc1ccc(Cl)cc1,x,-4,x,x,4%
Cc1cccc(-c2nc(S(=O)(=O)c3ccc(F)cc3)c(N3CCN(c4ccccc4)CC3)o2)c1,x,-5,x,x,-1%
CCOC(=O)c1c(NC(NC(C)=O)C(Cl)(Cl)Cl)sc2c1CCCC2 (centres undefined),i,-68*,0%,-20%,-1%
N#Cc1c(Cl)nsc1NC(=O)c1ccccc1,i,-8,32µM*,36%,2%
CC1CCN(c2nc(-c3ccccc3O)nc3ccccc23)CC1,x,-10,0%,-5%,1%
C=Cc1ccc(Cn2c(=O)n(-c3cccc(C)c3)c(=O)c3c2c2cc(C)ccc2n3C)cc1,x,x,x,x,0%
CCS(=O)(=O)N1CCCC(C(=O)NC2CCCC2)C1 (centres undefined),i,2,-2%,-19%,3%
C=CCn1c(SCC(=O)Nc2sccc2C(N)=O)nc2sc(CC)cc2c1=O,-111%*,-7,-29%,6%,1%
O=C(CCl)Nc1cc(SCC(O)CO)cc([N+](=O)[O-])c1 (centres undefined),i,-28,-1%,-25%,3%
CCOc1c(Cl)cc(CNc2ccc(N3CCCC3)cc2)cc1OC,i,-75*,5%,7%[15.4 µM],0%
COc1cccc(C(=O)Nc2ccccc2N2CCCC2)c1,i,6,-7%,5%,1%
COCCCN1C(=O)C(O)=C(C(=O)c2ccco2)C1c1ccccc1 (centres undefined),-108%*,31,17%,u,u
CC(=O)c1ccc(N2CCN(C(=O)CCCn3c(=O)[nH]c4ccc(Br)cc4c3=O)CC2)cc1,i,-5,35µM*,20%,0%
Cc1cccc(OCC(=O)N(Cc2ccc(C(C)(C)C)cc2)Cc2ccco2)c1,x,-75*,x,x,-2%
O=C(Nc1nc(-c2ccccc2)cs1)c1cccc([N+](=O)[O-])c1,i,-21,50µM*,6%,2%
COc1cc(CNCCO)cc(Br)c1OCc1ccccc1Cl,i,-76*,25%,-13%,0%
CCC1CCCCN1S(=O)(=O)c1ccc(C(=O)Nc2nnc(-c3cccs3)o2)cc1 (centres undefined),i,-73*,u,5%,1%
COc1ccc(-c2nc(NC(=O)c3ccc(OCC(=O)Nc4ccc(F)cc4)c(OC)c3)sc2C)cc1,i,-18,47%,u,28µM*
COc1ccc(Br)cc1CN(C)C(=O)CNC(=O)c1ccc2ccccc2c1,i,-1,32µM*,9%[15.4 µM],0%
Cc1cc(C)c(C#N)c(SCCS(=O)(=O)c2ccc(Cl)cc2)n1,i,-15,-22%,17%[15.4 µM],-5%
CCN(CC)CC(=O)Nc1c(C)cccc1C(=O)OC,x,3,x,x,x
SMILES,pAkt inh,RXFP1 antagonist,gsp antag,gsp agonist,RXFP1 agonist
O=C(COc1ncnc2cc([N+](=O)[O-])ccc12)N(CCc1ccccc1)Cc1ccccc1,i,0,28µM*,u,10%
COc1ccccc1Nc1c2c(nc3ccc(NC(=O)c4ccc(N(C)C)cc4)cc13)CCCC2,x,-15,x,x,3%
CC1CCN(C(=O)CSc2nnc(NC(=O)Nc3ccccc3)s2)CC1,x,-4,x,x,0%
CC(=O)N1CCCc2cc(S(=O)(=O)N3CCC(C(=O)NCc4ccccc4Cl)CC3)ccc21,x,-14,x,x,-1%
CC(C)(C)c1csc(NC(=O)c2ccc(Cl)s2)n1,i,-101*,u,-18%,-1%
O=S(=O)(Nc1ccc(N=Nc2ccc(O)c3ccccc23)cc1)c1ccccc1,i,-34,u,13%,0%
Cc1ccc(N(C)C(=O)c2ccc3c(Cl)c4c(nc3c2)CCC4)cc1C,i,-89*,u,2%,1%
CCCCn1c(=O)c2oc3ccccc3c2n(CC(=O)Nc2cc(C)ccc2C)c1=O,x,-11,x,x,-1%
CCC(C(=O)O)c1ccc(N2Cc3ccccc3C2=O)cc1 (centres undefined),x,-13,x,x,x
O=C(CCNC(=O)N1CC(=O)Nc2ccccc21)NCc1cccc(Cl)c1,i,-92*,8%,10%,0%
CC(=O)c1c(C)[nH]c(C(=O)OCC(=O)Nc2ccc(C)cc2[N+](=O)[O-])c1C,i,-6,u,-18%,1%
Cc1ccc(S(=O)(=O)N2CCN(C(=O)CN3CCCCC3)C2)cc1,-101%*,7,4%,-11%,-1%
COC(=O)CSc1nnc(CSc2nc(C)cc(C)n2)n1Cc1ccco1,-97%*,-11,6%,8%,3%
Cc1ccc(-c2nn(-c3ccccc3)cc2CO)cc1,i,-1,11%,-3%[15.4 µM],4%
COc1cc(NC(C)=O)ccc1NC(=O)c1cc2ccccc2o1,i,-6,3%,5%,2%
Cc1ccc(S(=O)(=O)N2CCC(C(=O)OCC(=O)N(C)Cc3ccccc3)CC2)cc1C,i,-5,-1%,-24%[15.4 µM],0%
CCOc1ccccc1C(=O)NCC(=O)NCc1ccc(S(=O)(=O)N2CCOCC2)cc1,i,-12,-10%,32µM*,2%
COc1ccc(CCNc2oc(COc3ccc(Cl)cc3)nc2C#N)cc1OC,x,-64*,x,x,0%
COc1cccc(C2=Nn3c(nnc3-c3ccccc3O)SC2)c1,i,-8,10%,u,0%
Cc1[nH]c2ccccc2c1C1(O)C(=O)N(Cc2ccccc2)c2ccc(Cl)cc21 (centres undefined),x,x,x,x,0%
O=[N+]([O-])c1ccc2nc(-c3ccncc3)[nH]c2c1,i,0,-3%,10µM*,27%
CCOC(=O)CCCCC(=O)c1[nH]c(=O)[nH]c1CSc1nc(C)cc(C)n1,i,-2,1%,u,5%
COc1ccc(NC(=O)CSc2nc3nc(C)c(Cc4ccccc4Cl)c(C)n3n2)cc1OC,x,-16,x,x,1%
O=C(C1CCCCC1)N1CCN(c2ccnc3cc(Cl)ccc23)CC1,i,-4,35µM*,4%[15.4 µM],1%
C[C@]12C=CC(=O)C=C1[C@@H](F)C[C@@H]1[C@@H]2[C@@H](O)C[C@@]2(C)[C@H]1CC[C@]2(O)C(=O)CO,x,0,x,x,x
Cc1cc(N2CCCCC2)nc2ccc(NC(=O)c3cccc(F)c3)cc12,x,u,x,x,4%
